These results are taken from PubChem BioAssay.

The nature of test [1]: Wnt pathway potentiators raising nuclear beta-catenin – imaging, WNT3A-conditioned medium, mouse C2C12, NPC library, primary screen (AID 1117326; in the data active means nuclear beta-catenin stimulation mostly above about 4.2%, no sharp cut-off; inactive means mostly below about 10%; further: reference of the scale not given here). Particulars: stronger effect = higher value.
Test [2] can be described thus: stimulators of insulin release from INS-1E, primary screen, cell-based, 5 mM glucose, NPC library (AID 1117329;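 active means compound raises insulin release from rat beta cells at 5 mM glucose, no numeric limit stated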; further: reference of the scale not given here). Particulars: rat INS-1E insulin secretion, at 10 µM, stronger effect = higher value.
The nature of test [3]: growth inhibition of GSK3B-pretreated HCT116 cells – cell-based, CellTiter-Glo, 0.2 to 20 µM (AID 1117336;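 active means compounds lowering colon cancer cell viability after pretreatment blocking the GSK3B kinase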). To be noted: HCT116 viability after GSK3B inhibitor, at 20 µM, stronger effect = higher value. In general terms: In ATP-based viability assays light output follows the ATP content of the culture.
Test [4] in a line: inhibition of endothelial tube formation, primary screen, imaging, VEGF stimulated, CD31 staining, tube area, NPC library (AID 1117340;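 active means compound that reduces growth-factor-driven endothelial tube area in a mixed cell culture, no cutoff stated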). Particulars: VEGF-stimulated ADSC/ECFC co-culture, at 10 µM, stronger effect = higher value.
A short description of test [5]: GLP1 release stimulators, primary, NCI-H716, NPC library (AID 1117341;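 active means compound raises GLP1 secretion from the human gut endocrine cells, with no numeric limit stated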; further: reference of the scale not given here). To be noted: NCI-H716 cells, at 10 µM, stronger effect = higher value.
A short description of test [6]: HCT116 colon cancer cell growth inhibition, primary screen, CellTiter-Glo luminescence, NPC library (AID 1117342;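 active means compounds that lower survival of HCT116 colon cancer cells in the luminescence readout, no numeric limit stated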). To be noted: at 20 µM (top of the series).
Test [7] in a line: reduced SW480 viability measured with CellTiter-Glo, NPC library, primary (AID 1117343). Particulars: CellTiter-Glo luminescence; at 20 µM (top of the series).
Test [8] in a line: NPC library primary testing for decreased DLD-1 cell viability via CellTiter-Glo (AID 1117346;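 active means compounds that lower survival of DLD-1 colon cancer cells in the luminescence readout, no cutoff given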). To be noted: DLD-1 viability, CellTiter-Glo luminescence; at 20 µM (top of the series).

Activity calls are given as the source filed them.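 How the source made its calls, unless noted: active means compounds that lower viability of the colon cancer cells in the luminescence readout, with no numeric limit stated; inactive means the rest.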

Take `C[C@]12CC[C@H]3[C@@H](CC[C@@]45O[C@H]4C(O)=C(C#N)C[C@]35C)[C@H]1CC[C@H]2O`: the nuclear beta-catenin stimulation in test [1] (at 10 µM) was 1.5% (inactive); in test [1] (stimulation, at 2 µM), 1.1%. Further, the insulin secretion stimulation in test [2] is -0.7% (inactive). The viability decrease in test [3] was -177% (inactive). Moreover, in test [4], the tube area decrease is 28.3% (inactive). Also, the GLP1 secretion stimulation in test [5] is -1.5% (inactive). Also, the inhibition of viability in test [6] is 11.5% (inactive). Moreover, the values for the viability decrease (inhibition) in test [7] and in test [8] were 5.1% (inactive) and -16.6% (inactive), respectively.
Take `COc1cc(CC#N)cc(OC)c1OC`: the nuclear beta-catenin stimulation was 0% (inactive) in test [1] (at 10 µM) and 1.2% in test [1] (stimulation, at 2 µM). Further, in test [2], the insulin secretion stimulation is 2.2% (inactive). The viability decrease in test [3] was 2.6% (inactive). Also, in test [4], the tube area decrease is 36.1% (inactive). Also, the GLP1 secretion stimulation in test [5] is 4.1% (inactive). Besides, the inhibition of viability in test [6] was 22.6% (inactive). In addition, the figures for the viability decrease (inhibition) in test [7] and in test [8] were 15.5% (inactive) and -1.6% (inactive), respectively.
As to `O=c1[nH]c2ccccc2n1C1CCNCC1`, the nuclear beta-catenin stimulation in test [1] (at 10 µM) was 0.8% (inactive); in test [1] (stimulation, at 2 µM), -0.9%. In addition, the insulin secretion stimulation in test [2] is -0.9% (inactive). Further, the viability decrease in test [3] is -5% (inactive). Further, the tube area decrease in test [4] was -5.4% (inactive). Also, the GLP1 secretion stimulation in test [5] was 1.9% (inactive). The inhibition of viability in test [6] was -8.2% (inactive). Moreover, the viability decrease (inhibition) was -13.1% (inactive) in test [7] and 7.3% (inactive) in test [8].
In the case of `Nc1ccccc1C(=O)O`, the nuclear beta-catenin stimulation in test [1] (at 10 µM) is 1.8% (inactive); in test [1] (stimulation, at 2 µM), 1.3%. For the same compound, the insulin secretion stimulation in test [2] is 0.9% (inactive). Moreover, the viability decrease in test [3] is -0.1% (inactive). In addition, in test [4], the tube area decrease was -2.6% (inactive). Moreover, the GLP1 secretion stimulation in test [5] is 1.1% (inactive). The inhibition of viability in test [6] is 6.4% (inactive). Moreover, the viability decrease (inhibition) in test [7] was 11.5% (inactive); in test [8], -8.85% (inactive).
As for `CCOC(=O)c1ncn2c1CN(C)C(=O)c1c(I)cccc1-2`, the nuclear beta-catenin stimulation in test [1] (at 10 µM) was -0.1% (inactive); in test [1] (stimulation, at 2 µM), -0.1%. Further, the insulin secretion stimulation in test [2] was 0.8% (inactive). For the same compound, in test [3], the viability decrease was 3.6% (inactive). In addition, in test [4], the tube area decrease is -12.8% (inactive). Besides, the GLP1 secretion stimulation in test [5] was -0.9% (inactive). In addition, the inhibition of viability in test [6] was 11.2% (inactive). The viability decrease (inhibition) in test [7] is -7.6% (inactive); in test [8] it was -11.3% (inactive).
On to `C[N+]1(CCF)[C@@H]2CC[C@H]1CC(OC(=O)C(O)(c1ccccc1)c1ccccc1)C2` (stereo partly drawn), for which the nuclear beta-catenin stimulation is -2.1% (inactive) in test [1] (at 10 µM) and 0.7% in test [1] (stimulation, at 2 µM). Moreover, in test [2], the insulin secretion stimulation is -0.1% (inactive). Besides, in test [3], the viability decrease is 4.8% (inactive). In test [4], the tube area decrease is 16.4% (inactive). The GLP1 secretion stimulation in test [5] was 4.4% (inactive). Also, the inhibition of viability in test [6] was 5.8% (inactive). The viability decrease (inhibition) was -2% (active) in test [7] and -1.5% (inactive) in test [8].
As for `CN1C(=S)CN=C(c2ccccc2)c2cc(Cl)ccc21`, the nuclear beta-catenin stimulation in test [1] (at 10 µM) is -0.4% (inactive); in test [1] (stimulation, at 2 µM), 3.4%. Further, the insulin secretion stimulation in test [2] is 1.75% (inactive). Besides, in test [3], the viability decrease was 65.8% (active). In addition, the tube area decrease in test [4] was 6.8% (inactive). Besides, the GLP1 secretion stimulation in test [5] was 1.6% (inactive). Further, in test [6], the inhibition of viability is 50.3% (active). The viability decrease (inhibition) in test [7] was 77.5% (active); in test [8], 32.7% (inactive).
Take `CC[N+]1(CC)CCC(OC(=O)C(O)(c2ccccc2)c2ccccc2)C1` (stereo not drawn): the nuclear beta-catenin stimulation in test [1] (at 10 µM) was -0.2% (inactive); in test [1] (stimulation, at 2 µM), -1.8%. For the same compound, the insulin secretion stimulation in test [2] is 3.25% (inactive). Further, in test [3], the viability decrease is 4.8% (inactive). The tube area decrease in test [4] was 1.2% (inactive). In addition, the GLP1 secretion stimulation in test [5] is 2.4% (inactive). Further, the inhibition of viability in test [6] is 4.2% (inactive). The results for the viability decrease (inhibition) in test [7] and in test [8] were -12.8% (inactive) and -6.4% (inactive), respectively.
With `CCCOC(=O)Cc1ccc(OCC(=O)N(CC)CC)c(OC)c1`, the nuclear beta-catenin stimulation was 0.4% (inactive) in test [1] (at 10 µM) and 1.3% in test [1] (stimulation, at 2 µM). Moreover, the insulin secretion stimulation in test [2] was -1.7% (inactive). For the same compound, the viability decrease in test [3] is 0.2% (inactive). In test [4], the tube area decrease is -2.3% (inactive). Moreover, the GLP1 secretion stimulation in test [5] is -1.8% (inactive). Moreover, the inhibition of viability in test [6] is 9.6% (inactive). Besides, the viability decrease (inhibition) in test [7] is 8.2% (inactive); in test [8], -4.8% (inactive).
Regarding `C1CN2CCC1CC2`, the nuclear beta-catenin stimulation in test [1] (at 10 µM) was 0.4% (inactive); in test [1] (stimulation, at 2 µM), 3.2%. In addition, the insulin secretion stimulation in test [2] is 1.5% (inactive). Besides, the viability decrease in test [3] is -7.5% (inactive). In addition, the tube area decrease in test [4] is 9.8% (inactive). Moreover, in test [5], the GLP1 secretion stimulation was 6.5% (inactive). Moreover, in test [6], the inhibition of viability is 4% (inactive). Besides, the viability decrease (inhibition) in test [7] was 4.8% (inactive); in test [8] it was 3.1% (inactive).
Turning to `CC(Cc1ccccc1)N(C)Cc1ccco1` (stereo not drawn), the nuclear beta-catenin stimulation is -0.5% (inactive) in test [1] (at 10 µM) and 0.7% in test [1] (stimulation, at 2 µM). In addition, in test [2], the insulin secretion stimulation was 2.3% (inactive). The viability decrease in test [3] was -12.2% (inactive). In test [4], the tube area decrease was 25.5% (inactive). For the same compound, the GLP1 secretion stimulation in test [5] was 0.1% (inactive). The inhibition of viability in test [6] was 8.5% (inactive). Besides, the viability decrease (inhibition) in test [7] was 4.3% (inactive); in test [8], -1.8% (inactive).
For the compound `COC(=O)c1cncn1C(C)c1ccccc1` (stereo not drawn), the nuclear beta-catenin stimulation was -0.2% (inactive) in test [1] (at 10 µM) and 0.1% in test [1] (stimulation, at 2 µM). For the same compound, in test [2], the insulin secretion stimulation is 1% (inactive). Besides, the viability decrease in test [3] was 1.8% (inactive). Besides, the tube area decrease in test [4] is -14.8% (inactive). Also, the GLP1 secretion stimulation in test [5] is 1.6% (inactive). In addition, in test [6], the inhibition of viability is -8.6% (inactive). The values for the viability decrease (inhibition) in test [7] and in test [8] were 24.4% (inactive) and 20.5% (inactive), respectively.
For `CCC1(c2ccccc2)C(=O)N(COC)C(=O)N(COC)C1=O`, the nuclear beta-catenin stimulation was 0.6% (inactive) in test [1] (at 10 µM) and 0.4% in test [1] (stimulation, at 2 µM). Besides, the insulin secretion stimulation in test [2] is 0.35% (inactive). In addition, the viability decrease in test [3] is 83.5% (active). For the same compound, the tube area decrease in test [4] was 4% (inactive). Also, the GLP1 secretion stimulation in test [5] was 1.4% (inactive). The inhibition of viability in test [6] was 96.3% (active). Further, the viability decrease (inhibition) was 89.5% (active) in test [7] and 62.9% (active) in test [8].
On to `CCc1ccc(C2CCNCC2)cc1`, for which the nuclear beta-catenin stimulation is -1.4% (inactive) in test [1] (at 10 µM) and -0.7% in test [1] (stimulation, at 2 µM). The insulin secretion stimulation in test [2] was 4% (inactive). Also, the viability decrease in test [3] is -2.8% (inactive). Besides, the tube area decrease in test [4] was 1.2% (inactive). For the same compound, the GLP1 secretion stimulation in test [5] was -5.6% (inactive). The inhibition of viability in test [6] was 24.1% (inactive). Besides, the viability decrease (inhibition) is 9% (inactive) in test [7] and -8.7% (inactive) in test [8].
For the compound `C[C@]12CC[C@H]3[C@@H](CCC4=CC(=O)CC[C@@H]43)[C@@H]1CC[C@@H]2OC(=O)CCc1ccco1`, the nuclear beta-catenin stimulation in test [1] (at 10 µM) is 2.9% (inactive); in test [1] (stimulation, at 2 µM), 1%. For the same compound, the insulin secretion stimulation in test [2] is 2.5% (inactive). In addition, the viability decrease in test [3] was -67% (inactive). For the same compound, in test [4], the tube area decrease is 47.2% (active). Besides, in test [5], the GLP1 secretion stimulation is -3.2% (inactive). In addition, the inhibition of viability in test [6] is 23.6% (inactive). Besides, the viability decrease (inhibition) is 37.2% (inactive) in test [7] and 14.9% (inactive) in test [8].
As to `Oc1ccc(Cl)cc1Cc1ccccc1`, the nuclear beta-catenin stimulation in test [1] (at 10 µM) is 0.2% (inactive); in test [1] (stimulation, at 2 µM) it was 0.1%. The insulin secretion stimulation in test [2] is 0.7% (inactive). Also, the viability decrease in test [3] was 38.4% (inactive). For the same compound, the tube area decrease in test [4] was 4.6% (inactive). In addition, the GLP1 secretion stimulation in test [5] is 38% (active). Also, the inhibition of viability in test [6] is -2.2% (inactive). The viability decrease (inhibition) is 118% (active) in test [7] and 85.4% (active) in test [8].
`CCCCNCC(O)c1ccc(O)cc1` (stereo not drawn): the nuclear beta-catenin stimulation is -0.1% (inactive) in test [1] (at 10 µM) and 3.1% in test [1] (stimulation, at 2 µM). Further, the insulin secretion stimulation in test [2] is 2.3% (inactive). Besides, the viability decrease in test [3] is 0.3% (inactive). Further, in test [4], the tube area decrease was 16.9% (inactive). Also, the GLP1 secretion stimulation in test [5] was -2.1% (inactive). Moreover, the inhibition of viability in test [6] is 8% (inactive). The viability decrease (inhibition) was -1.7% (inactive) in test [7] and -9.2% (inactive) in test [8].
